Laboratory results taken from the supplement of paper PMC10849652.
The full data set covers some 8,800 targets. This sample favours those with a hit. About 0.5% of all pairs of compound and target were hits. Unmarked numbers belong to inactive results.

Assays:
Assay in all cases: log2 fold change, soluble protein after heating vs DMSO (PISA); higher = thermal stabilisation; K562 lysate, 10 uM; active = over 0.2 and 3.5 SD of the protein, either way, in both replicates (recomputed)
alvocidib = compound: CN1CC[C@H](c2c(O)cc(O)c3c(=O)cc(-c4ccccc4Cl)oc23)[C@H](O)C1 [alvocidib]
In short: (§1)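 K562 pellets were dounce-homogenised in PBS pH 7.4 containing 1 mM MgCl2, and the crude extract, at 1 mg/mL protein, was exposed to 10 μM compound for 30 min. Aliquots were heated for 3 min across 48°C-58°C, pooled, brought to 0.5% NP-40 at 4°C and spun at 21,000xg for 90 min, with the supernatant taken as soluble protein. TMTpro 16plex LC-MS/MS with equalised channel sums quantified that protein. Values are log-two fold changes in thermal stability relative to solvent controls, taken from duplicates.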

Tubastatin A = compound: CN1CCc2c(c3ccccc3n2Cc2ccc(C(=O)NO)cc2)C1 [Tubastatin A]
In short: as §1

[1] = compound: CNC(=O)C1=CC=CC=C1NC2=NC(=NC=C2Cl)NC3=C(C=C(C=C3)N4CCOCC4)OC
In short: as §1

defactinib = compound: CNC(=O)c1ccc(Nc2ncc(C(F)(F)F)c(NCc3nccnc3N(C)S(C)(=O)=O)n2)cc1 [defactinib]
In short: as §1

[2] = compound: CNc1nc(-c2ccc3c(N)n[nH]c3c2)cc(N2C[C@@H](C(=O)NC3CCCCC3)CC[C@H]2C)n1
In short: as §1

encorafenib = compound: COC(=O)N[C@@H](C)CNc1nccc(-c2cn(C(C)C)nc2-c2cc(Cl)cc(NS(C)(=O)=O)c2F)n1 [encorafenib]
In short: as §1

[3] = compound: COC(=O)[C@H](CCSC)NC(=O)C1=C(C=C(C=C1)NC[C@H](CS)N)C2=CC=CC=C2
In short: as §1

alisertib = compound: COc1cc(Nc2ncc3c(n2)-c2ccc(Cl)cc2C(c2c(F)cccc2OC)=NC3)ccc1C(=O)O [alisertib]
In short: as §1

[4] = compound: COc1cc2nc(-c3cc(F)ccc3O)nc(N[C@@H]3CNC[C@H]3C(C)(C)O)c2cc1OC
In short: as §1

gefitinib = compound: COc1cc2ncnc(Nc3ccc(F)c(Cl)c3)c2cc1OCCCN1CCOCC1 [gefitinib]
In short: as §1

lapatinib = compound: CS(=O)(=O)CCNCc1ccc(-c2ccc3ncnc(Nc4ccc(OCc5cccc(F)c5)c(Cl)c4)c3c2)o1 [lapatinib]
In short: as §1

pictilisib = compound: CS(=O)(=O)N1CCN(Cc2cc3nc(-c4cccc5[nH]ncc45)nc(N4CCOCC4)c3s2)CC1 [pictilisib]
In short: as §1

crizotinib = compound: C[C@@H](Oc1cc(-c2cnn(C3CCNCC3)c2)cnc1N)c1c(Cl)ccc(F)c1Cl [crizotinib]
In short: as §1

[5] = compound: C[C@H](C1=CC=C(C=C1)C(=O)NC2=C3C=CNC3=NC=C2)N
In short: as §1

duvelisib = compound: C[C@H](Nc1ncnc2nc[nH]c12)c1cc2cccc(Cl)c2c(=O)n1-c1ccccc1 [duvelisib]
In short: as §1

gandotinib = compound: Cc1cc(Nc2cc(CN3CCOCC3)c3nc(C)c(Cc4ccc(Cl)cc4F)n3n2)n[nH]1 [gandotinib]
In short: as §1

tozasertib = compound: Cc1cc(Nc2cc(N3CCN(C)CC3)nc(Sc3ccc(NC(=O)C4CC4)cc3)n2)n[nH]1 [tozasertib]
In short: as §1

doramapimod = compound: Cc1ccc(-n2nc(C(C)(C)C)cc2NC(=O)Nc2ccc(OCCN3CCOCC3)c3ccccc23)cc1 [doramapimod]
In short: as §1

bafetinib = compound: Cc1ccc(NC(=O)c2ccc(CN3CC[C@H](N(C)C)C3)c(C(F)(F)F)c2)cc1Nc1nccc(-c2cncnc2)n1 [bafetinib]
In short: as §1

[6] = compound: Cc1cccc(CC(=O)N2CCc3c2ccc(-c2cn(C)c4ncnc(N)c24)c3F)n1
In short: as §1

UniProt Q93074, sequence (Q93074 whole entry, looked up): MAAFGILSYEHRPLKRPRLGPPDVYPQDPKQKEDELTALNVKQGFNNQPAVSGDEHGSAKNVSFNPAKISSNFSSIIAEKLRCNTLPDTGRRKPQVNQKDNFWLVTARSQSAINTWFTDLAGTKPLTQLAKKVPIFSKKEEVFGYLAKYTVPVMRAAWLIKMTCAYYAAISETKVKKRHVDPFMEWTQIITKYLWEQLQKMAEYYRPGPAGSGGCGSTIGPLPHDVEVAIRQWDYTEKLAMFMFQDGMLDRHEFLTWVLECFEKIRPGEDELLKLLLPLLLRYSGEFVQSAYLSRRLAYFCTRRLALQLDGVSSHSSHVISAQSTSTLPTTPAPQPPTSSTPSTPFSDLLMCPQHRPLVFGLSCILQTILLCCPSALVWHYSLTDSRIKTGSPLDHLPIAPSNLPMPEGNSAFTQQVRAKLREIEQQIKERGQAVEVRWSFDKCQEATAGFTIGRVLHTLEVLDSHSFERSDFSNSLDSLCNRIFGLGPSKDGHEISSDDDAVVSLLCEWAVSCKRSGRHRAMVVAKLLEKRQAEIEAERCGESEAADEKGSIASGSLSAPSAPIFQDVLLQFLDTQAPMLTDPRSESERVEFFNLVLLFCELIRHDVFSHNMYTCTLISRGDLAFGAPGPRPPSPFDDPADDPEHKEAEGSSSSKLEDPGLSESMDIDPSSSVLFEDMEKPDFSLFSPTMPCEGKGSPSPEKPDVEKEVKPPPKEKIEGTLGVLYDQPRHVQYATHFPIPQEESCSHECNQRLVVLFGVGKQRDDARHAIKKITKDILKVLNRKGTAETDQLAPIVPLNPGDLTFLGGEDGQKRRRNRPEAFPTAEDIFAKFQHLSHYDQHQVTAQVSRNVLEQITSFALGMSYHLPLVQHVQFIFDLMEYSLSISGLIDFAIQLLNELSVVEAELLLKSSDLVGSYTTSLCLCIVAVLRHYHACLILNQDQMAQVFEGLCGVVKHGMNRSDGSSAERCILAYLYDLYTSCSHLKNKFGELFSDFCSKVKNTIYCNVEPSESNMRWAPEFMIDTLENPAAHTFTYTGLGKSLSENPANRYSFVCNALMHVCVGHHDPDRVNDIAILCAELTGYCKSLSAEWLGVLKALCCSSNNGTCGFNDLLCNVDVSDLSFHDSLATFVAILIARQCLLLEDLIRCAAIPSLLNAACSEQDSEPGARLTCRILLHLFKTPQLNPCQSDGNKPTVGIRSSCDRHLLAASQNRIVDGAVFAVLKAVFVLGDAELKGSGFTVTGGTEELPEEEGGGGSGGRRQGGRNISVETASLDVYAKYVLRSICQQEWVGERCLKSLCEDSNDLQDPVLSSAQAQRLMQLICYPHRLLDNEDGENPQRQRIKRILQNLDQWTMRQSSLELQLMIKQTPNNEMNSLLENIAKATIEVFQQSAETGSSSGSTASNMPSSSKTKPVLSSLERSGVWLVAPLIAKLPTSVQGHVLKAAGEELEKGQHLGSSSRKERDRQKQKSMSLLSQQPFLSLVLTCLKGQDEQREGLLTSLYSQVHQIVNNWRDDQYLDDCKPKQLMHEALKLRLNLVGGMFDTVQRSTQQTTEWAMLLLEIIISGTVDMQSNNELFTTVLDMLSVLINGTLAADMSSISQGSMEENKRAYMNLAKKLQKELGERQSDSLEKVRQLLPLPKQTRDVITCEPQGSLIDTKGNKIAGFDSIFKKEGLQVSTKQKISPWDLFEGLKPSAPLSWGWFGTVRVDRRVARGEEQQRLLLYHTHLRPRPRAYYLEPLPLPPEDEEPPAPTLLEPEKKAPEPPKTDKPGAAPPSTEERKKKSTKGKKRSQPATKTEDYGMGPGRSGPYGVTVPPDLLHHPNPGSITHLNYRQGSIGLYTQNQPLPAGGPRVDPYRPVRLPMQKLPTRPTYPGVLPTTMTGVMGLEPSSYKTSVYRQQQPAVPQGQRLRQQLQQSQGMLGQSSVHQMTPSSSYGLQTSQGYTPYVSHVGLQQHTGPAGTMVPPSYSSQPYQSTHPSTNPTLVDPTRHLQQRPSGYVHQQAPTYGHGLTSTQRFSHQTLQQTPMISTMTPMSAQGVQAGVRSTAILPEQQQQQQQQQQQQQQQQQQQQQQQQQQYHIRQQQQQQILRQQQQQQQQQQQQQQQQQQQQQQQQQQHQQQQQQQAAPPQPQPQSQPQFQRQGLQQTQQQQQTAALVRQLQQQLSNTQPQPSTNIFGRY
UniProt O95777, sequence (O95777 whole entry, looked up): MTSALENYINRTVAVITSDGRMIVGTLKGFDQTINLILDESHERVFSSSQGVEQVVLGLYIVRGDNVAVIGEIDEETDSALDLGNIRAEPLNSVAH
UniProt Q9Y448, sequence (Q9Y448 whole entry, looked up): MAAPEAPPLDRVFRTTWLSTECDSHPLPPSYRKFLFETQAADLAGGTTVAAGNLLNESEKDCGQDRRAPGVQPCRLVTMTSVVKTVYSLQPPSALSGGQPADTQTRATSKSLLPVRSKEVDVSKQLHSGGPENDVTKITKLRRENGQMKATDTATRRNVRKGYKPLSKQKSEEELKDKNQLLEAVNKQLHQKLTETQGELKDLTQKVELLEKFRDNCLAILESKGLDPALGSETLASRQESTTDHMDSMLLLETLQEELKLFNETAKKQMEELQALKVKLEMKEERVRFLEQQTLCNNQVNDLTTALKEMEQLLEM
UniProt Q96G25, sequence (Q96G25 whole entry, looked up): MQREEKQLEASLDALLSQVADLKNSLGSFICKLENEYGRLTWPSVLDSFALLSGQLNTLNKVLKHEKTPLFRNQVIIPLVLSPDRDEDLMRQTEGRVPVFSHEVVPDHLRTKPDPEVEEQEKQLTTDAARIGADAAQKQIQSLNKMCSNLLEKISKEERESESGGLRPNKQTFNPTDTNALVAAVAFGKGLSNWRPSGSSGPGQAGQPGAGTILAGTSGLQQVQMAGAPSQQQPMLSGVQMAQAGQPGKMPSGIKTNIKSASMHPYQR
UniProt P48449, sequence (P48449 whole entry, looked up): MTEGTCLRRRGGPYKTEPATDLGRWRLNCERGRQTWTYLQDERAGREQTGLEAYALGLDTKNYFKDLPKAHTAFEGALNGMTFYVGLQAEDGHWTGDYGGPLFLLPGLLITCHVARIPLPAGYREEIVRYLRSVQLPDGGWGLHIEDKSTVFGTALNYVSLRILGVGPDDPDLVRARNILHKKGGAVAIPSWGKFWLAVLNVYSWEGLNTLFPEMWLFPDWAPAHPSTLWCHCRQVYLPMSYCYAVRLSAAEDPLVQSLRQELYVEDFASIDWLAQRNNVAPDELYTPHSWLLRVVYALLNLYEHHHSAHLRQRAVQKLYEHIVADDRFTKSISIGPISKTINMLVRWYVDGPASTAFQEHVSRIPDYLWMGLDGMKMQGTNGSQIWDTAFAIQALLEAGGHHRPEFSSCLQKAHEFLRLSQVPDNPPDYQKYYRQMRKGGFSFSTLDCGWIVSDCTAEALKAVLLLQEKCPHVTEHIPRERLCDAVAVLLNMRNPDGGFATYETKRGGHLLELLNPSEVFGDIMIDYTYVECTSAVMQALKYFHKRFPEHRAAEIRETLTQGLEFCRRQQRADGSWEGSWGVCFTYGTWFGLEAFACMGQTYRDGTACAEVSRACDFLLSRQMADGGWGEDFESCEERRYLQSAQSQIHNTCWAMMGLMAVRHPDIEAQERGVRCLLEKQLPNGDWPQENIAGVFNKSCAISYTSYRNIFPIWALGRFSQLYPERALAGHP
UniProt Q99661, sequence (Q99661 whole entry, looked up): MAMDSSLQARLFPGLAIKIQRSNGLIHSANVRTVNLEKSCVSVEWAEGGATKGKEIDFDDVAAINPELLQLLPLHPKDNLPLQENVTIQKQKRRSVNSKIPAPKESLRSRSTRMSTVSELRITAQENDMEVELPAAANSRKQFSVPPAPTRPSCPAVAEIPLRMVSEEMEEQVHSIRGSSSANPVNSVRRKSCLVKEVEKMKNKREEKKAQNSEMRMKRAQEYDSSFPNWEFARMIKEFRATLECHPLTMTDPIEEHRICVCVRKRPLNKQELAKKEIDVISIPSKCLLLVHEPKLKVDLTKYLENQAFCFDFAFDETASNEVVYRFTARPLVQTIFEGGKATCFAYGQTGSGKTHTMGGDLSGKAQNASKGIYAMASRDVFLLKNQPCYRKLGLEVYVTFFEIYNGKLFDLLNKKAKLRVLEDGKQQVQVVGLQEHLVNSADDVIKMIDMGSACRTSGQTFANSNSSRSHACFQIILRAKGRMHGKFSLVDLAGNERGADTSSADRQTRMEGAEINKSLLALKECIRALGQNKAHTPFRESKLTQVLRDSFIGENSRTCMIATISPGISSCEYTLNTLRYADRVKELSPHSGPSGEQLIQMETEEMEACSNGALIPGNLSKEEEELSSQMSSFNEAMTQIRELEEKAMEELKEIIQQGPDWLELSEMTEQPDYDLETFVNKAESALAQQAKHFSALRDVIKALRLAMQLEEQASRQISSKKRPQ
UniProt Q9H6V9, sequence (Q9H6V9 whole entry, looked up): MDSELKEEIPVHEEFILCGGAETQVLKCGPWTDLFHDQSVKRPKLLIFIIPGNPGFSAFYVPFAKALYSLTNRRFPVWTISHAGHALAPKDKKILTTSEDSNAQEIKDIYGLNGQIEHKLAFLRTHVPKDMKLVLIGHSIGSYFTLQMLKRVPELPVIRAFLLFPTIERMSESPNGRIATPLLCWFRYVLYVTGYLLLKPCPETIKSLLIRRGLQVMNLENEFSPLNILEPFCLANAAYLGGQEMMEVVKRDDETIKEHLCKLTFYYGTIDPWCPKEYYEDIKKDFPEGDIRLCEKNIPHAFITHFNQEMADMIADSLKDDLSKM
UniProt P46734, sequence (P46734 whole entry, looked up): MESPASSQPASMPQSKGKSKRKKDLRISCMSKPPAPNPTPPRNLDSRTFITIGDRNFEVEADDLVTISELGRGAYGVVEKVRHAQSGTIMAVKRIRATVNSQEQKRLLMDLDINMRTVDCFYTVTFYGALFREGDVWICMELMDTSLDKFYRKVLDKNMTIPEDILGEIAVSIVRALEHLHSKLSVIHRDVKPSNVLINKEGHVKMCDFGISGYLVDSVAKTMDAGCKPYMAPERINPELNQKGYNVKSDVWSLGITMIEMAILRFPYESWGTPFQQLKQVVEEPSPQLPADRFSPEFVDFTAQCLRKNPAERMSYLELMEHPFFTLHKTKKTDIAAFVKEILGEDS

Row | Target | log2 fold change (alvocidib) | log2 fold change (Tubastatin A) | log2 fold change [1] | log2 fold change (defactinib) | log2 fold change [2] | log2 fold change (encorafenib) | log2 fold change [3] | log2 fold change (alisertib) | log2 fold change [4] | log2 fold change (gefitinib) | log2 fold change (lapatinib) | log2 fold change (pictilisib) | log2 fold change (crizotinib) | log2 fold change [5] | log2 fold change (duvelisib) | log2 fold change (gandotinib) | log2 fold change (tozasertib) | log2 fold change (doramapimod) | log2 fold change (bafetinib) | log2 fold change [6]
1 | MARK3 (UniProt P27448) | -0.071 | -0.119 | -0.188 | -0.158 | 0.113 | 0.038 | 0.129 | 0.006 | 0.003 | -0.02 | 0.007 | -0.061 | -0.206 | 0.043 | 0.011 | -0.089 | -0.143 | -0.081 | -0.088 | 0.049
2 | KIF11 (UniProt P52732) | 0.008 | -0.107 | 0.035 | -0.007 | -0.022 | 0.034 | 0.032 | -0.013 | -0.003 | 0.016 | 0 | 0.021 | 0.001 | -0.03 | 0.017 | -0.042 | 0.006 | 0.014 | -0.014 | 0.063
3 | MED16 (UniProt Q9Y2X0) | 0.01 | -0.093 | 0.02 | -0.014 | 0.004 | -0.011 | 0.038 | -0.015 | -0.004 | 0.019 | -0.014 | -0.154 | 0.03 | 0.167 | -0.027 | -0.261 (active) | 0.012 | 0.021 | 0.051 | -0.065
4 | L3HYPDH (UniProt Q96EM0) | 0.023 | -0.052 | 0.005 | -0.012 | 0.022 | -0.017 | 0.039 | -0.019 | -0.005 | -0.013 | -0.019 | -0.032 | -0.028 | -0.045 | -0.014 | 0.018 | -0.002 | 0.036 | -0.018 | -0.048
5 | LYRM4 (UniProt Q9HD34) | 0.013 | 0.068 | -0.042 | 0 | 0.036 | -0.008 | 0 | 0.007 | 0 | 0.008 | -0.036 | -0.026 | -0.034 | 0.413 (active) | 0.031 | -0.095 | -0.021 | -0.047 | 0.008 | -0.007
6 | MED8 isoform 2 (UniProt Q96G25) | 0.026 | -0.048 | 0.023 | -0.009 | 0.045 | 0.056 | -0.113 | -0.07 | 0.059 | -0.038 | 0.005 | -0.051 | 0.014 | 0.269 (active) | 0.023 | -0.026 | 0.047 | 0.069 | -0.031 | -0.044
7 | MAP2K3 isoform 3 (UniProt P46734) | 0.05 | -0.066 | 0.139 | 0.017 | -0.055 | -0.011 | 0.169 | 0 | -0.171 | -0.087 | -0.014 | -0.102 | -0.043 | -0.021 | 0.124 | 0.038 | 0.017 | -0.047 | -0.012 | -0.035
8 | MED12 isoform 2 (UniProt Q93074) | -0.022 | -0.161 | -0.02 | 0.029 | -0.041 | 0.028 | 0.06 | 0.016 | -0.011 | 0.027 | 0.009 | 0.017 | -0.017 | 0.002 | 0 | -0.072 | -0.033 | 0.011 | -0.012 | -0.011
9 | LSS (UniProt P48449) | -0.011 | 0.021 | -0.03 | -0.026 | 0.021 | 0.031 | 0.02 | 0.011 | 0.032 | 0.055 | 0 | 0.11 | 0.252 (active) | 0.01 | 0.008 | 0.028 | 0.02 | 0.031 | 0.13 | -0.013
10 | LARS2 (UniProt Q15031) | 0.021 | -0.06 | -0.047 | 0.013 | -0.088 | 0.038 | -0.115 | 0.051 | 0.007 | 0.012 | -0.012 | -0.073 | -0.047 | 0.014 | -0.039 | -0.2 | 0.054 | 0.012 | -0.067 | 0.044
11 | MGST1 (UniProt P10620) | 0.033 | -0.011 | 0.07 | 0.02 | 0.038 | 0.007 | 0.001 | 0.009 | 0.023 | -0.066 | -0.047 | 0.018 | 0.003 | 0.22 (active) | 0.013 | -0.025 | -0.011 | -0.041 | -0.032 | -0.016
12 | KIF2C (UniProt Q99661) | 0.011 | -0.18 | -0.006 | 0.018 | 0.002 | 0.004 | 0.096 | -0.006 | 0.001 | -0.014 | 0.002 | -0.003 | -0.007 | 0.004 | 0.011 | -0.051 | -0.008 | 0.022 | 0.004 | -0.002
13 | KNSTRN (UniProt Q9Y448) | 0.001 | -0.062 | 0.038 | -0.029 | 0.053 | 0.074 | -0.264 (active) | 0.043 | -0.016 | -0.022 | 0.013 | 0.05 | 0.029 | 0.065 | -0.009 | -0.024 | 0.026 | -0.052 | 0.024 | -0.056
14 | LSM8 (UniProt O95777) | -0.012 | 0.018 | 0.007 | 0.048 | -0.028 | 0.032 | -0.076 | -0.026 | 0.005 | 0.046 | -0.005 | -0.067 | 0.02 | -0.028 | 0.002 | 0.007 | 0.037 | 0.016 | 0.176 | 0.026
15 | LDAH isoform 2 (UniProt Q9H6V9) | 0.003 | -0.124 | -0.012 | 0.012 | -0.027 | -0.03 | 0.048 | 0 | -0.036 | 0.004 | 0.014 | 0.006 | -0.062 | -0.016 | 0.008 | -0.036 | 0.06 | 0.021 | -0.01 | 0.143
16 | MAPK1 (UniProt P28482) | 0.051 | 0.061 | 0.242 (active) | 0.091 | -0.007 | -0.062 | 0.031 | -0.038 | 0.043 | 0.014 | -0.018 | 0.005 | 0.065 | -0.004 | 0.004 | 0.036 | -0.01 | -0.013 | 0.004 | -0.061
